Hits are enriched below; roughly 1.7% of the tested compounds scored in any of these assays.
p53ts 32C kill: kills p53ts cells at the permissive temperature; H1299-p53A138V at 32C, ATP luminescence viability, 24 h; Potency, µM (highest dose often 46.1 µM), for the others: top-dose activity change, negative = cytotoxicity, actives largely listed as cytotoxic; hit rate 0.93% among 130,000;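 note: 0% = DMSO and -100% = full killing by reference compound; nearly all actives have a fitted effect of over 55% in size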
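Cells: H1299 p53ts (A138V), 600/well, pre-incubated 16–30 h at 37C. Cpd up to 46 uM, 24 h, 32C. Readout: ATPlite luminescence, 20 min RT. Normalization: DMSO vs tamoxifen 100 uM. AC50 by Hill equation.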
IkB sig inh: IkB pathway inhibition in ABC-DLBCL cells | ABC-DLBCL IkBa-CBG/CBR dual luciferase ratio, 4 h; response scale: scaled: untreated 0%, proteasome inhibitor 100% | Potency, µM (top dose mostly 57.1 µM), for the others: at the top dose IkBa stabilization activation | hit rate 0.04% among 110,000 | AID 445; active = well fitted curve in the direction sought with a large enough effect in the signal ratio, not every such curve was filed as active; inconclusive = small, poorly fitted or top-dose-only effect, or a change in a side signal; the % refers to the signal ratio;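 note: the direction sought is a rising ratio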
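In this assay, an IκBα–CBG68 fusion accumulates when IKK-driven degradation is blocked; native CBR normalizes for cell number. OCI-Ly3 cells were treated 4 h with compound and doxycycline, then green and red light read after Chroma-Glo addition.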
p53ts 39C kill: p53ts cell cytotoxicity, nonpermissive temperature; hit rate 1.5% among 130,000; H1299-p53A138V viability at 39C, ATP luminescence, 24 h; Potency, µM (doses to about 46.1 µM), for the others: at the top dose activity change, negative = cell killing, most hits filed as cytotoxic; note: % is set by controls: 0 for no effect and ±100 for the full control effect; nearly all actives have a fitted effect of over 55% in size
Imprint erasure: genomic imprint erasure induction; Potency, µM (series often up to 60.7 µM), for the others: at the highest dose activity change, positive = activation, most hits filed as activators; mouse ES Peg3-LacZ reporter, beta-gal luminescence, 40 h; hit rate 0.02% among 110,000; AID 1948
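Each well holds 300 Peg3LacZ-Neo (maternal) female ES cells incubated 40 h at 37C, 5% CO2. LacZ is measured by BetaGlo luminescence, with AC50 and maximum efficacy derived from dose-response curves.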
* hit, by the source's call; ? = inconclusive; / = no result given; [ ] = remark or other dose. Unless noted, calls come from the whole dose curve; as a rule, active = well fitted curve in the direction sought with a large enough effect; inconclusive = small, poorly fitted or top-dose-only effect, or another doubt; inactive = no such curve, though single readings can be large; an effect the other way counts as inactive or inconclusive. Potency is the fitted concentration of half-maximal effect.

SMILES	p53ts 32C kill	IkB sig inh	p53ts 39C kill	Imprint erasure
N[C@@H](Cc1cc(-c2ccc(Cl)cc2Cl)cc(CP(=O)(O)O)c1O)C(=O)O	5%	0%	3%	-2%
CO[C@@H]1COC(=O)C/C=C\[C@@H](C)COC(=O)[C@H](Cc2ccccc2)NC(=O)C/C=C\[C@H]1C	9%[9.22 µM]	/	8%[9.22 µM]	/
Cc1nc2ccc(NC(=O)Cc3cccs3)cc2s1	16µM*	3%	10µM*	-41%
Cn1cc(-c2cc3n(n2)CCC(=O)N3CCCC(=O)NCc2ccc(Cl)cc2)c2ccccc21	?	2%	13µM*	-7%[10.9 µM]
CN=c1scc(C)n1/N=C/c1ccc(O)cc1	7.9µM*	0%	?	-48%
Cc1ccc(C(=O)CC2(O)C(=O)N(CCc3ccccc3)c3ccc(Br)cc32)o1 (configuration not stated)	4%	?	4%	-8%
Cc1ccc(/C=C/c2nc3ccccc3n2S(=O)(=O)c2ccc(Br)cc2)cc1	5µM*	?	6.3µM*	-16%[10.9 µM]
Cc1ccc(NC(=O)CSc2nnc(NC(=O)NC3CCCCC3)s2)cc1	-12%	3%	?	17%[10.9 µM]
c1ccc2c(c1)-c1nc3ccccc3cc1[C@H]2N1CCOCC1	-2%[9.22 µM]	-1%[11.4 µM]	3%[9.22 µM]	3%[10.9 µM]
CCCCCN=Cc1c(C)[nH]n(-c2nc3ccccc3s2)c1=O	1µM*	?	0.79µM*	-97%
Cc1ccc(NC(=O)Nc2ccc3nc(N4CCN(C)CC4)cc(C)c3c2)cc1C	?	?	13µM*	-6%[10.9 µM]
CCN(CCCNC(=O)c1cc2c(=O)[nH]c3ccc(C)cc3c2s1)Cc1ccccc1	13µM*	?	13µM*	-23%[10.9 µM]
Cc1c(/C=N\NC(=O)C2COc3ccccc3O2)c2ccccc2n1C (configuration not stated)	/	/	-10%	/
CC(=O)OCC1OC(C#CCC2CCCCC2)C=CC1OC(C)=O (configuration not stated)	2%[9.22 µM]	/	-8%[9.22 µM]	/
CN(CCCNC(=O)c1cc2c(Cl)nc3ccccc3c2s1)Cc1ccccc1	3%	?	?	-8%[10.9 µM]
COc1ccc(NC(=O)CSc2nnc3scc(-c4ccc(Cl)cc4)n23)cc1	?	?	13µM*	-13%[10.9 µM]
COC(=O)[C@H]1[C@@H]2C[C@H]3c4[nH]c5ccccc5c4CCN3C[C@@H]2CC[C@@H]1O	-15%	?	-14%	-12%
CCc1ccc2oc(-c3cc(N=Cc4cccc(OC)c4O)ccc3O)nc2c1	10µM*	?	10µM*	-73%
COc1ccc(OC)c(S(=O)(=O)Nc2ccc(O)c3ccccc23)c1	?	?	10µM*	-28%
CCOC(=O)c1cc(-c2ccc(C)cc2)n(CC(=O)Nc2ccc(OC)c(Cl)c2)c1C	?	-1%	7.9µM*	-32%[10.9 µM]
CCc1ccccc1-n1c(SCC(=O)Nc2ccc(C)cc2)nc2n[nH]c(C)c2c1=N	-17%	?	-6%	-12%[10.9 µM]
CC(C)Nc1ncnc2c1cnn2-c1ccccc1	13µM*	?	?	-41%
Cc1ccc(-c2noc(-c3ccccc3Br)n2)cc1	13µM*	7%	10µM*	-50%
COc1ccc2c(c1OC)C(=O)N(c1cccc(C(F)(F)F)c1)C2	?	0%	?	-20%
Cc1ccc(C)c(Nc2nn3c(=O)c4ccc(C(=O)NCc5ccccc5)cc4nc3s2)c1	?	?	13µM*	3%[10.9 µM]
SMILES	p53ts 32C kill	IkB sig inh	p53ts 39C kill	Imprint erasure
Cc1cc2c(c(=O)o1)[C@@H](O)[C@H]1O[C@@H]1C2=O	4%[9.22 µM]	/	3%[9.22 µM]	/
Cc1ccc(C)c(NS(=O)(=O)c2ccc3oc(=O)c4ncn(C)c4c3c2)c1	?	?	7.9µM*	8%[10.9 µM]
CCCN1CCN(CCCNC(=O)C2CCCN(c3nc4ccc(OCC)cc4s3)C2)CC1 (configuration not stated)	?	?	?	-22%
Cc1ccc2nc(N(Cc3cccnc3)C(=O)c3cccs3)sc2c1	-4%	?	-28%	-11%[10.9 µM]
O=S(=O)(c1cccc(Cl)c1)N1CCCC1	10%	1%	2%	-6%
Fc1ccc(-c2nnc(-c3ccc(Cl)cc3)o2)cc1	?	-2%	?	-18%
Fc1ccc(-c2nnc(-c3ccc(Cl)cc3Cl)o2)cc1	5µM*	?	13µM*	-50%
CCCCCS(=O)(=O)c1oc(-c2cccs2)nc1S(=O)(=O)c1ccc(C)cc1	?	?	3.2µM*	-22%[10.9 µM]
Cc1[nH]n(-c2ccccc2)c(=O)c1/C=N\NC(=O)C1COc2ccccc2O1 (configuration not stated)	/	/	14µM*	/
CNCC[C@H](Oc1ccccc1C)c1ccccc1	-18%	-6%	13µM*	/
O=C(NCc1cccc(Cl)c1)c1ccc(NC(=O)N2CC3CCCN3c3ccccc32)cc1 (configuration not stated)	-2%	?	5%	-7%[10.9 µM]
C[C@H](O)[C@H](O)[C@@H](O)c1cnc2nc(N)[nH]c(=O)c2n1	/	1%[11.4 µM]	/	/
O=C(Nc1ccc2nc(SCC(=O)N3CCc4ccccc43)sc2c1)c1ccc(F)cc1	-18%	-3%	13µM*	-21%[10.9 µM]
COc1ccc(CSc2nc3ncccc3[nH]2)cc1	16µM*	/	/	/
CCN(CC)S(=O)(=O)c1ccc(NC(=O)c2ccccn2)cc1	11%	1%	-12%	-71%
O=C(Cc1ccc(Cl)cc1)Nc1ccc2oc(-c3ccc(F)cc3)nc2c1	-12%	11%	-5%	-11%[10.9 µM]
O=S(=O)(NCCO)c1cccc2cccnc12	6%	2%	3%	2%
COc1c2c(nc3ccccc13)O[C@@H]([C@@](C)(O)CO)C2	9%	-7%	11%	/
COc1ccccc1N1CCN(c2ccc(-c3ccccc3)nn2)CC1	3.2µM*	4µM*	2µM*	/
Cc1cccc(CNc2nc(-c3ccccc3CN(C)C)nc3ccccc23)c1	-19%	-4%[11.4 µM]	-28%	-31%
COc1ccccc1CNc1nc(-c2ccc(N(C)C)cc2)nc2ccccc12	?	8%[11.4 µM]	20µM*	-35%
Cc1ccc(C)c(NC(=O)c2nc(S(=O)(=O)Cc3ccc(F)cc3)ncc2Cl)c1	?	?	4µM*	-34%[10.9 µM]
COc1ccc(C)cc1NC(=O)C(Cc1ccccc1)NS(=O)(=O)c1cccs1 (configuration not stated)	-2%	1%	-14%	-4%[10.9 µM]
O=S(=O)(c1ccccc1)N1CCC2(CCN(c3cccc(-c4ccccc4)c3)CC2)CC1	15%	2%[11.4 µM]	-4%	/
CCN(CCNC(=O)C1CCN(Cc2nc(-c3ccc(Cl)cc3)oc2C)CC1)c1ccccc1	25µM*	?	?	-28%
Cc1nc2ncnn2c(N2CCN(C(c3ccccc3)c3ccccc3)CC2)c1C	?	?	20µM*	-41%
Cc1ccc(S(=O)(=O)N(CC(=O)O)c2cccc(Cl)c2)cc1	4%	/	-6%	/
COc1cccc(Cn2c(=O)cnc3cnc(N(C)C)nc32)c1	-4%	-3%[11.4 µM]	-3%	?

Screening results from PubChem BioAssay.
